# CBX7 inh: inhibitors of human CBX7 binding to H3K27me3 peptide | AlphaScreen His6-CBX7 / biotin-H3K27me3 peptide binding; active compounds read low | actives 1.1% (n = 66,000) | normalised signal (fraction of DMSO) (no concentration beside the values) | O95931 | AID 1224903; in the data active = normalised signal below about 0.5
# Target sequence (O95931 whole entry, looked up): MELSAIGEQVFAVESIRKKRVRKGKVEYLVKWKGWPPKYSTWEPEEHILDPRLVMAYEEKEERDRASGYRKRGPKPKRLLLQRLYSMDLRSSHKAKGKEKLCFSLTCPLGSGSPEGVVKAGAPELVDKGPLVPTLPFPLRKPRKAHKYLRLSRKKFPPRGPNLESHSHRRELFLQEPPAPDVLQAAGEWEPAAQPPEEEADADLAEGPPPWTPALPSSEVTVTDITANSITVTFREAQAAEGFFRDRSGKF
# The depositor's hits bear a star; ! = not confirmed by another sample. The sample as a whole holds a higher share of hits than the screen did.
SMILES,CBX7 inh
CCCCCCCNC(=O)Cn1nc(-c2ccccc2)ccc1=O,1.2
COC(=O)c1cccc(NC(=O)c2c(-c3ccccc3Cl)noc2C)c1,1
Cc1ccccc1N1CCN(c2nc(-c3ccccc3)c3cc(Br)ccc3n2)CC1,1.1
CCc1ccc(CNC(=O)c2ccc3c(c2)ncn3C2CCCCC2)cc1,1
CC1=C(C(=O)Nc2cc(C)ccn2)C(c2ccc(Br)cc2)C2=C(CCCC2=O)N1 (stereo not given),1.2
COc1ccc(CNc2nc(SCc3ccccc3F)nc3ccccc23)cc1,0.91
O=C(NC1CCCCC1)c1ccc2c(c1)N(Cc1ccccc1)C(=O)c1ccccc1S2,1
CCCCCn1c(=O)[nH]c2cc(C(=O)NCc3ccc(OC)cc3)ccc2c1=O,0.97
Cc1ccc(NC(=O)CCc2nnc3ccc(N4CCC(C(N)=O)CC4)nn23)cc1,1.1
Cc1ccc(-c2csc(NC(=O)c3cccc(Oc4ccccc4)c3)n2)cc1,1.1
Cc1ccc(Nc2c(-c3c[nH]c4ccccc34)nc3cccc(C)n23)cc1,0.87
COc1ccc(CNC(=O)CCc2nc3ccccc3n(Cc3cccc(Cl)c3)c2=O)cc1,1.1
O=C(c1ccc2c(c1)N(Cc1cccc(Cl)c1)C(=O)c1ccccc1S2)N1CCOCC1,1.1
CC(=O)N1CCN(CC(O)COc2ccc(Br)cc2)CC1 (stereo not given),0.46*
COc1ccc(C(=O)CSc2ncc(-c3ccc(Cl)cc3)[nH]2)cc1,0.96
O=C(Nc1ccc(Br)cc1)c1nc[nH]c1C(=O)O,0*
Cc1ccn2c(Nc3ccc4c(c3)OCCO4)c(-c3cccs3)nc2c1,0.8
CCN(CC)S(=O)(=O)c1ccc(C(=O)Nc2nc3ccc4nc(C)sc4c3s2)cc1,0.93
COc1ccc(CCn2c(=O)c3cccnc3n(CC(=O)Nc3c(C)cccc3C)c2=O)cc1OC,1
Cc1ccc(NC(=O)c2ccccc2O)nc1,0.92
COc1ccc(N2CCN(C(c3cccs3)C(C)NS(=O)(=O)c3ccccc3)CC2)cc1 (stereo not given),0.48*
Cc1ccc2nc(-c3ccncc3)c(NC3CCCC3)n2c1,1.1
c1nc(Oc2ccc3c4c2CCCN4CCC3)c2c3c(sc2n1)CCCC3,0.27*
Cc1cccc(NC(=O)CSc2nnc(CNC(=O)COc3ccc(Cl)cc3)o2)c1,1
COc1ccccc1-n1cnc2cc(NCc3ccc(C(C)C)cc3)ccc21,0.2*
SMILES,CBX7 inh
FC(F)(F)c1cc(Br)c2nc(-c3ccccc3)c(-c3ccccc3)nc2c1,1.3
CCn1cc(C(=O)N2CCCCC2)c(=O)c2ccc(C)nc21,1.1
CCN(CC)CCN1C(=O)Cn2c3c(c4cccc1c42)CCC3,1.1
Cc1cc(C)c2nc(NC(=O)c3ccc(S(=O)(=O)N(C)c4ccccc4)cc3)sc2c1,1.1
CCn1cnc2sc(C(=O)Nc3cc(C)ccc3OC)c(C)c2c1=O,1.1
CCOc1ccccc1NS(=O)(=O)c1ccc2c(c1)CCN2C(=O)CC,1.1
Cc1nc2cc(NCc3ccc(C(C)C)cc3)ccc2n1C,0.7
CCn1c(C(=O)Nc2ccc(C)c(C)c2)cc2sc(Cl)cc21,1
Cc1nc2c(-c3ccc(F)cc3)c(C)nn2c(C)c1CCC(=O)Nc1cccc(Cl)c1C,1.1
O=C(Nc1nnc(C2CC2)o1)c1ccc(S(=O)(=O)N2CCOCC2)cc1,0.44*
CCOc1ccccc1NC(=O)CSc1nccn1-c1cccc(Cl)c1,0.29*
Cc1nc2ccccn2c1-c1csc(Nc2ccc(Br)cc2Br)n1,0.8
COc1ccc(NC(=O)C2CCCN(S(=O)(=O)c3cccnc3)C2)cc1 (stereo not given),1
COc1ccccc1Nc1nc(-c2c(C)nc3sccn23)cs1,0.32*
O=C(Cn1nc(Cc2ccncc2)c2ccccc2c1=O)N1CCCc2ccccc21,1.1
Cc1ccc(N2C(=O)CC(NCCc3ccc(Cl)cc3)C2=O)cc1 (stereo not given),1.1
COc1ccc(NC(=O)CC2Sc3ccccc3NC2=O)cc1OC (stereo not given),0.98
C=C(C)c1cccc(C(C)(C)NC(=O)NCCc2ccc(S(N)(=O)=O)cc2)c1,1.1
Cc1ccccc1N1C(=O)c2ccccc2C1Nc1cccc(Cl)c1C (stereo not given),0.96
Cc1cc(C)n(-c2nc3ccccc3nc2Nc2ccc(N3CCCCC3)cc2)n1,0.42*
O=C1CCc2cc(S(=O)(=O)Nc3cccc(Cl)c3)ccc2N1,1
CCC(=O)NCCc1cc2ccc(C)cc2[nH]c1=O,1
COc1ccc(C(CC(=O)c2ccco2)Sc2cccc3cccnc23)cc1OC (stereo not given),0.005*
COc1cc(NC(=O)CN(C)S(=O)(=O)c2cnc[nH]2)cc(OC)c1,1
CC(=O)Nc1ccc(Nc2nc(-c3c(C)nc4ccccn34)cs2)cc1,0.95
SMILES,CBX7 inh
COc1ccccc1Nc1nc(-c2ccccc2Cl)nc2ccccc12,1.3
COc1ccccc1-n1cnc2cc(NCc3ccc(N(C)C)cc3)ccc21,0.24*
Cc1cccc(C)c1Nc1c(-c2ccccn2)nc2ccc(Cl)cn12,0.54
CN(c1ccccc1)S(=O)(=O)c1ccc(C(=O)Nc2nnc(-c3ccc(Cl)s3)o2)cc1,0.39*
Cc1cc2cc(CCNS(=O)(=O)c3ccc(Cl)cc3)c(=O)[nH]c2cc1C,0.95
Cc1cccc2nc(-c3ccccn3)c(Nc3ccc4c(c3)OCO4)n12,0*
Cc1ccn2c(-c3csc(Nc4ccccc4C)n3)c(C)nc2c1,1.1
COC(=O)CNc1c(-c2ccccn2)nc2ccccn12,0.28*
COc1cccc(-c2nc(-c3ccc(NC(=O)c4cccnc4)cc3)no2)c1,1
O=C(Nc1ccc(Cl)c(-c2nc3ccccc3o2)c1)c1ccc(F)cc1,1
Cc1ccc(C)c(-c2csc(Nc3ccc(S(=O)(=O)Nc4cc(C)on4)cc3)n2)c1,0.9
Cc1ccc(Cn2c(=O)c3cccnc3n(CC(=O)Nc3ccccc3F)c2=O)cc1,1.1
CC1CC(C)CN(C(=O)C(Cc2ccccc2)NS(=O)(=O)c2ccc3c(c2)CCC(=O)N3)C1 (stereo not given),0.97
Cc1ccccc1-c1nc(CSCC(=O)NC2CCCCCC2)c(C)o1,0.99
CC(C(=O)NC1CCCC1)C1Sc2ccccc2NC1=O (stereo not given),1
COc1ccc(-n2c(-c3ccc(C)cc3)cc3c2CC(C)(C)CC3=O)cc1,0.95
CC(C)Oc1ccc(C2CC(=O)Nc3cc4c(cc32)OCO4)cc1 (stereo not given),0.92
CC(C)c1ccc(CNc2ccc3c(c2)ncn3C)cc1,0.83
CC(=O)Nc1nc(C)c(-c2csc(Nc3ccc(Cl)cc3)n2)s1,1
Cc1ccc(C(=O)Nc2ccc3c(c2)ncn3-c2ccccc2)cc1,0.99
Cc1nc(C)c(-c2csc(Nc3ccc(Cl)cc3)n2)s1,0.59
COc1ccc(Cl)cc1Nc1nc(-c2c(C)nc3sccn23)cs1,0.97
Clc1ccc(-c2csc(Nc3ccc(Oc4ccccc4)cc3)n2)cc1,0.54
Cc1cc(C)n(-c2nc3ccccc3nc2Nc2ccc(C(C)C)cc2)n1,2.8
COc1cc(S(=O)(=O)NCCc2c(C)[nH]c3ccc(Br)cc23)c(C)cc1C,0.59
SMILES,CBX7 inh
COc1ccccc1C(=O)NCCc1c(C)[nH]c2ccc(OCc3ccccc3)cc12,0.44*
Cc1ccc2c(c1)c1c(n2CC(O)CN2CCCCC2C)CCCC1 (stereo not given),0.82
CC1CCN(S(=O)(=O)c2ccc(C(=O)Nc3nc(-c4ccccn4)cs3)cc2)CC1,0.96
CCCCn1cnc2cc(NCc3cccc(OC)c3)ccc21,0.36*
O=C1Nc2cc(C(=O)N3CCOCC3)ccc2SC1N1CCOCC1 (stereo not given),1
Cc1ccc(NCC(O)Cn2c3c(c4cc(C)ccc42)CCCC3)cc1 (stereo not given),0.6
Cc1cc(Cl)ccc1NC(=O)CC1Sc2ccccc2NC1=O (stereo not given),1
Cc1ccn2c(Nc3ccc4c(c3)OCO4)c(-c3ccc(N(C)C)cc3)nc2c1,0.8
O=C1c2ccc([N+](=O)[O-])cc2C(=O)N1c1ccc2nc(-c3ccccc3)[nH]c2c1,1.1
CCOc1ccc2nc(N3CCCC(C(=O)N4CCN(Cc5ccccc5)CC4)C3)sc2c1 (stereo not given),0.72
CCOc1ccccc1NC(=O)Cn1nc(Cc2cccnc2)c2ccccc2c1=O,1.1

# Screens (PubChem BioAssay)
